DAX1 inh-1 = inhibitors of DAX1 repression of SF-1 activated StAR promoter; HEK293T StAR-luciferase reporter, SF-1/DAX-1 repression relief; inhibition, % at 6.8 µM; hit rate 1.1% among 370,000;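 active means inhibition above the mean over all tested compounds plus 3 SD, cut at about 3.6% in these data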;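 further: 0% = DAX-1 cells with DMSO and 100% = cells lacking DAX-1 with DMSO; higher inhibition means more luminescence from relief of DAX-1 repression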
hcDAF12 agonist = activators of H. contortus DAF-12 nuclear receptor | HEK293 hcDAF-12 lit1-tk-luc reporter, luminescence; 0% DMSO, 100% Δ7-dafachronic acid | activation, % at 6.8 µM | hit rate 1.4% among 370,000;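 active means activation above the mean of all tested compounds plus 3 SD, cut at about 5.5% in these data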;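 further: 100% = response to 3 µM Δ7-dafachronic acid high control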
PolyA inh = blocks polyadenylation in yeast reporter cells. activity score, % at 12 µM. S. cerevisiae SKY197-pL101 polyadenylation reporter, beta-gal luminescence; efflux-impaired pdr1/pdr3 knockout yeast; score 100 = 6 SD above DMSO. hit rate 0.02% among 300,000;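 active means lowest replicate activity score at least 50, where 100 means six control SD above control mean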;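 further: yeast exposed to compound for 9 h at 30 °C; higher score means more reporter readthrough which indicates perturbed polyadenylation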
ssDAF-12 act = S. stercoralis DAF-12 activation, primary screen; HEK293 ssDAF-12/GRIP1 lit1-tk-luc reporter, luminescence; % of 3 µM dafachronic acid response; activation, % at 6.8 µM; hit rate 1% among 370,000; AID 652126;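 active means activation above the mean over all tested compounds plus 3 SD, cut at about 0.9% in these data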;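 further: 0% = DMSO-only wells and 100% = 3 µM delta7-dafachronic acid wells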
DAX1 inh-2 = inhibits human nuclear receptor DAX1 | hit rate 0.99% among 340,000 | inhibition, % at 6.75 µM | AID 504766 | HEK293 Gal4-DAX1 luciferase reporter, luminescence;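 active means inhibition above the mean over all tested compounds plus 3 SD, cut at about 4.2% in these data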;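 further: 0% = DAX1-transfected cells with DMSO and 100% = empty-vector control cells with DMSO; inhibition shows as a rise in luminescence from relieved DAX1 repression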
Target sequence (P51843 207-470 limits assumed): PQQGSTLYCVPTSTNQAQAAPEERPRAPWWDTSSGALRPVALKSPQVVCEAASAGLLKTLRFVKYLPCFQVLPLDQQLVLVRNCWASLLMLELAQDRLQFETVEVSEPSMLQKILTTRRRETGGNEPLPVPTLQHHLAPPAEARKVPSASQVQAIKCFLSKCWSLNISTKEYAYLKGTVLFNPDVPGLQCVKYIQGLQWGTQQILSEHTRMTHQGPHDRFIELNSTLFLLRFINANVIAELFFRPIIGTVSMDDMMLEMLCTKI
hgDAF12 agonist = hgDAF-12 agonism, primary luciferase screen | HEK293 GAL4-hgDAF12 UAS-luciferase reporter, agonist luminescence; normalized to butyrate control | activation, % at 6.8 µM | hit rate 1.8% among 370,000;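 active means activation above a cutoff set at the mean of all screened compounds plus 3 SD, cut at about 10% in these data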;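 further: 0% = DMSO wells and 100% = sodium butyrate wells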
Starred values were filed as active, the others as inactive; nt = not tested or not shown. Only some compounds are listed: those with a hit (about 4.1% of all), similar ones and a draw of the others.

SMILES	DAX1 inh-1	hcDAF12 agonist	PolyA inh	ssDAF-12 act	DAX1 inh-2	hgDAF12 agonist
OC(c1cccc(Cl)c1)c1nc(-c2ccc3c(c2)OCO3)cs1 (stereo not drawn)	-0.3	-1.1	nt	-1.1	nt	1.2
Fc1ccc(/C=N/Nc2nn[nH]n2)cc1	-0.1	-0.8	-2.1	-1.4	7.1*	-3.2
O=C(Nc1ccc(NC(=O)C2CC2)nc1)c1ccccn1	3.4	3.0	3.8	0.4	0.3	9.7
COC(=O)[C@]12C[C@H](CC(=O)NCc3ccccc3)C(=O)N(Cc3ccccc3)C1=C[C@H](C1CCCC1)O[C@@H]2C	0.0	-1.7	nt	-0.5	nt	-2.1
NCCCC(C(=O)O)N(C(=O)OCc1ccccc1)C(=O)OCc1ccccc1 (stereo not drawn)	0.2	-0.7	nt	-0.9	nt	1.7
O=C(Cc1ccccc1[N+](=O)[O-])NCCc1ccc(F)cc1	-0.3	0.9	-15.8	5.1*	0.8	-0.4
Cc1ccc(OCC(=O)NCCNC(=O)c2ccccn2)cc1	-0.4	-2.4	-3.3	-0.5	-1.1	0.1
O=C(CSc1nc2ccccc2[nH]1)c1ccc2c(c1)OCO2	-0.2	-0.6	nt	-1.2	6.0*	4.9
COc1ccc(OCC(=O)N2CCc3ccccc32)c([N+](=O)[O-])c1	3.6	5.6*	nt	0.2	2.0	5.0
CC(=C\C=O)/C(C)=C/CC[C@@H]1O[C@@H]2C[C@@H]3O[C@](C)(C[C@H]4C[C@H](O)[C@@H]5O[C@@H]6C[C@H](O)[C@@H](C)O[C@@]6(C)CC[C@H]5O4)[C@@H](O)CC[C@@]3(C)O[C@H]2[C@@H](O)[C@@H]1C	nt	-2.2	nt	-1.3	nt	-2.8
CCC(=O)N1CCc2cc(Br)c(S(=O)(=O)NC3CCN(Cc4ccccc4)CC3)cc21	0.4	-2.4	nt	-1.0	nt	1.2
COC(=O)[C@]12C[C@H](CC(=O)N3CCN(C(=O)c4ccco4)CC3)C(=O)N(CCC3=CCCCC3)C1=C[C@H](C(C)C)O[C@@H]2C1CC1	0.2	-0.6	nt	-1.9	nt	0.4
CN1OC[C@@H]2CN(C(=S)Nc3cc(C(F)(F)F)cc(C(F)(F)F)c3)[C@H](c3ccccc3Br)C[C@@H]21	-2.1	0.7	nt	-1.3	nt	-1.8
CC1C(O)=C(c2nc3ccccc3[nH]2)C(=N)N1c1ccccc1 (stereo not drawn)	0.2	0.1	3.6	-0.9	1.7	13.3*
CC(=S)/C=C1\Sc2ccccc2N1C	-1.1	-0.6	-21.5	-1.2	1.5	-2.0
Cc1ccc(NC(=O)Nc2cnccn2)cc1	4.3*	-0.3	-12.1	-0.1	1.7	7.8
COc1ccc(Br)c(-c2nnc(CS(=O)(=O)c3ccccc3)o2)c1	0.8	0.5	-13.8	-0.6	0.1	11.1*
Clc1ccc(-n2c(SCc3cccc4ccccc34)nnc2-c2ccco2)cc1	-1.4	-4.2	nt	-2.3	nt	-0.1
CC1=C(C)Cc2c(OC(=O)c3ccccc3)ccc(OC(=O)c3ccccc3)c2C1	nt	nt	-13.3	nt	nt	nt
C#CCNC(=O)C[C@H]1C[C@@]2(C(=O)OC)C(=C[C@H](COCc3ccccc3)O[C@@H]2C)N(Cc2ccc3c(c2)OCO3)C1=O	-1.3	3.3	nt	-1.3	nt	0.8
COC(=O)[C@]12C=CCN1[C@@H](c1ccc(OC)c(OC)c1)c1c(c3ccccc3n1S(=O)(=O)c1ccc(C)cc1)C2	-1.4	5.8*	nt	-1.3	nt	0.6
CC(C)C[C@H]1COc2cccc(F)c2S(=O)(=O)N1C	0.5	-1.5	nt	-1.9	nt	0.1
COc1ccccc1Cc1c(-c2ccc(OC)c(OC)c2)nc2ccc(Cl)cn12	-1.2	-1.9	nt	-1.1	nt	1.8
COCCN(C(=O)CSc1nc2ccccc2s1)c1c(N)n(Cc2ccccc2)c(=O)[nH]c1=O	0.7	6.5*	nt	0.4	3.0	0.6
Cn1cc([N+](=O)[O-])c(C(=O)NCc2cc3ccccc3[nH]2)n1	1.4	2.8	18.3	1.8*	0.9	3.3
Cc1ncoc1C(=O)N1CCc2c([nH]c3ccccc23)C1C(C)(C)C (stereo not drawn)	2.6	5.6*	8.7	1.0*	1.0	-0.1
CCOC(=O)C(=CNNc1c(C)csc1C(=O)OC)C(=O)OCC	-0.4	6.3*	0.0	-0.4	0.5	-0.8
O=C(COC(=O)C1COc2ccccc2O1)NC(=O)Nc1ccc2c(c1)OCCO2 (stereo not drawn)	-0.5	5.8*	-11.3	-0.1	1.0	4.3
Cc1ccccc1NC(=O)c1ccc2nccnc2c1	-0.2	-1.6	11.0	-0.9	0.2	0.6

Screens from PubChem.
